Test systems include RPMI-8226 leukemia; OVCAR-5 ovarian; OVCAR-4 ovarian; SK-OV-3 ovarian; IGROV1 ovarian; OVCAR-3 ovarian; HS 578T breast; NCI/ADR-RES ovarian; T-47D breast; BT-549 breast; MDA-MB-435 melanoma; SW-620 colon; MCF7 breast; HCT-116 colon; HCC-2998 colon; KM12 colon; OVCAR-8 ovarian.
Common to all, as to test: NCI-60 one-dose screen, 48 h (100 = growth as untreated, 0 = no growth, -100 = all killed)
Conditions in all cases: 10 µM unless noted

Structures are written as SMILES. Compounds without any hit were thinned out: in the full panel of roughly 83,000, 20% have a hit.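 Note: values are percent growth. 100 is the growth of untreated cells, values between 100 and 0 indicate rising inhibition; between -100 and 0 indicates cell death.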 A number with no mark means an inactive call. The source made the active and inactive calls. How the source made its calls: active means growth percent below 10; inactive means the rest.

Take `C[C@H](Oc1cc(-c2cnn(C3CCNCC3)c2)cnc1N)c1c(Cl)ccc(F)c1Cl`: the growth was 23.3% in the assay on RPMI-8226 leukemia; 94.3% in the assay with OVCAR-5 ovarian; 66.7% in the assay with OVCAR-4 ovarian; 87.2% in the assay with SK-OV-3 ovarian; 71.9% in the assay with IGROV1 ovarian; 72.3% in the assay with OVCAR-3 ovarian. Besides, the growth is 56.5% in the assay with HS 578T breast; 85.1% in the assay with NCI/ADR-RES ovarian; 55.7% with T-47D breast; 75.7% with BT-549 breast; 66.1% with MDA-MB-435 melanoma; 79.5% with SW-620 colon. The growth in the assay on MCF7 breast is 37.6%; in the assay with HCT-116 colon, 31.9%; in the assay with HCC-2998 colon, 66%; in the assay with KM12 colon, 50.6%.
In the case of `COc1ccc(C(=O)c2cc(OC)c(OC)c(OC)c2)cc1OC(=O)C(Cl)(Cl)Cl`, the growth in the assay with RPMI-8226 leukemia was 17.9%; in the assay on OVCAR-5 ovarian, 63.8%; with OVCAR-4 ovarian, 59.7%; in the assay on SK-OV-3 ovarian, 8.13% (active); in the assay on IGROV1 ovarian, 15.9%; in the assay with OVCAR-3 ovarian, -13.5% (active). In addition, the growth with HS 578T breast is 38.9%; in the assay on T-47D breast, 63%; in the assay on BT-549 breast, -0.136% (active); in the assay on MDA-MB-435 melanoma, -13.5% (active); in the assay on SW-620 colon it was 22.9%; with MCF7 breast, 9.81% (active). For the same molecule, the growth in the assay on HCT-116 colon is 4.91% (active); with HCC-2998 colon, 15.4%; in the assay on KM12 colon, 9.4% (active).
In the case of `O=C(Nc1cc(Br)ccn1)c1cc2cc(Nc3nc(-c4ccccc4)nc4ccccc34)ccc2oc1=O`, the growth in the assay with RPMI-8226 leukemia is 108%; in the assay on OVCAR-5 ovarian it was 115%; in the assay on OVCAR-4 ovarian it was 111%; with SK-OV-3 ovarian, 103%; with IGROV1 ovarian it was 115%; with OVCAR-3 ovarian, 113%. Moreover, the growth in the assay on HS 578T breast is 107%; in the assay with NCI/ADR-RES ovarian, 113%; in the assay on T-47D breast, 98.3%; with BT-549 breast, 103%; in the assay with MDA-MB-435 melanoma, 116%; in the assay on SW-620 colon it was 104%. Besides, the growth with MCF7 breast is 91.1%; in the assay on HCT-116 colon it was 98.5%; in the assay with HCC-2998 colon, 92.7%; with KM12 colon it was 102%.
Take `CCCS(=O)(=O)Nc1ccc(F)c(C(=O)c2c[nH]c3ncc(-c4ccc(OCCCC5CCCCN5)nc4)cc23)c1F` (configuration not stated): the growth in the assay with RPMI-8226 leukemia is 64%; in the assay on OVCAR-5 ovarian, 78.1%; with OVCAR-4 ovarian, 83.6%; with SK-OV-3 ovarian it was 11.6%; with IGROV1 ovarian it was 31.7%; with OVCAR-3 ovarian, 89.6%. Further, the growth is 9.28% (active) in the assay with HS 578T breast; 100% in the assay with NCI/ADR-RES ovarian; 17.7% with T-47D breast; 57.5% in the assay with BT-549 breast; 25.9% in the assay with MDA-MB-435 melanoma; 116% with SW-620 colon. The growth in the assay with MCF7 breast is 69.4%; with HCT-116 colon it was 70%; in the assay on HCC-2998 colon, 108%; in the assay on KM12 colon, 103%.
With `CCCn1c(N)c(C(N)=O)sc1=S`, the growth is 94.5% in the assay on RPMI-8226 leukemia; 90.8% in the assay on OVCAR-5 ovarian; 111% with OVCAR-4 ovarian; 103% in the assay on SK-OV-3 ovarian; 100% in the assay with IGROV1 ovarian; 103% in the assay with OVCAR-3 ovarian. Moreover, the growth is 95.7% with HS 578T breast; 104% in the assay with NCI/ADR-RES ovarian; 94.8% in the assay with T-47D breast; 118% with BT-549 breast; 109% in the assay with MDA-MB-435 melanoma; 101% in the assay with SW-620 colon. The growth was 106% in the assay on MCF7 breast, 110% in the assay on HCC-2998 colon and 97.4% in the assay with KM12 colon.
As to `COc1cc(/C=C/C(=O)/C=C/c2cc3ccc(Cl)cc3[nH]c2=O)ccc1O`, the growth is 4.64% (active) in the assay with RPMI-8226 leukemia; 103% with OVCAR-5 ovarian; 68% with OVCAR-4 ovarian; 105% in the assay on SK-OV-3 ovarian; 40.7% with IGROV1 ovarian; 42.4% in the assay on OVCAR-3 ovarian. Further, the growth in the assay on HS 578T breast is 73.8%; in the assay with NCI/ADR-RES ovarian, 41%; in the assay on T-47D breast, 88.8%; in the assay on BT-549 breast it was 97.5%; in the assay on MDA-MB-435 melanoma, 36%; in the assay with SW-620 colon, 29.7%. The growth is 57.8% in the assay with MCF7 breast, 2.1% (active) in the assay with HCT-116 colon, 86.3% with HCC-2998 colon and 81.3% in the assay on KM12 colon.
Regarding `COc1ccccc1-c1ccc2nc(NC(=O)Nc3cc(C(F)(F)F)cc(C(F)(F)F)c3)sc2c1`, the growth was -15.9% (active) in the assay on RPMI-8226 leukemia; 20.5% in the assay with OVCAR-5 ovarian; 16.5% in the assay with OVCAR-4 ovarian; -13.2% (active) in the assay with SK-OV-3 ovarian; 42.4% with IGROV1 ovarian; 8% (active) in the assay with OVCAR-3 ovarian. Further, the growth with HS 578T breast was -0.697% (active); in the assay with NCI/ADR-RES ovarian, 5.44% (active); in the assay with T-47D breast, -13.5% (active); in the assay on BT-549 breast it was 13.2%; with MDA-MB-435 melanoma, 10.9%; with SW-620 colon, 11.9%. Also, the growth was 4.1% (active) in the assay with MCF7 breast, 4.85% (active) in the assay on HCT-116 colon, 11.8% in the assay on HCC-2998 colon and 3.63% (active) in the assay with KM12 colon.
Turning to `COc1cc([C@H](C)c2ccc3ccccc3c2)cc(OC)c1OC`, the growth in the assay with RPMI-8226 leukemia is 15.9%; in the assay on OVCAR-5 ovarian, 62.1%; with OVCAR-4 ovarian it was 40.6%; in the assay with SK-OV-3 ovarian it was 31%; with IGROV1 ovarian, 36%; in the assay on OVCAR-3 ovarian, -19.7% (active). Further, the growth was 30.2% in the assay with HS 578T breast; 42.2% in the assay with T-47D breast; 39.1% in the assay with BT-549 breast; 0.308% (active) with MDA-MB-435 melanoma; 28.5% in the assay on SW-620 colon; 14.8% in the assay with MCF7 breast. For the same molecule, the growth with HCT-116 colon was 6.72% (active); with HCC-2998 colon it was 26.5%; in the assay on KM12 colon it was 19.6%.
In the case of `Cc1ccc(-c2nc(C#N)c(S(=O)(=O)N(C)CCO)o2)cc1`, the growth with OVCAR-8 ovarian is 67.4%; in the assay with OVCAR-5 ovarian it was 92%; with OVCAR-4 ovarian, 105%; in the assay on SK-OV-3 ovarian, 102%; in the assay on IGROV1 ovarian, 60.5%; with OVCAR-3 ovarian, 42.3%. The growth with HS 578T breast was 99.3%; in the assay on NCI/ADR-RES ovarian, 96.7%; in the assay with T-47D breast, 67.3%; in the assay on BT-549 breast, 76.7%; with MDA-MB-435 melanoma, 65%; in the assay with SW-620 colon it was 35.1%. The growth was 39.8% in the assay on MCF7 breast, 53.4% in the assay on HCT-116 colon, 107% in the assay on HCC-2998 colon and 89.9% in the assay on KM12 colon.
Regarding `COc1cc(-c2nn(-c3ccc(Br)cc3)cc2CO)ccc1O`, the growth in the assay with RPMI-8226 leukemia was 84.6%; in the assay on OVCAR-5 ovarian, 101%; in the assay on OVCAR-4 ovarian, 94.7%; with SK-OV-3 ovarian it was 105%; in the assay with IGROV1 ovarian it was 115%; in the assay on OVCAR-3 ovarian, 103%. Moreover, the growth is 88.9% in the assay with HS 578T breast; 99.3% with NCI/ADR-RES ovarian; 80.3% with T-47D breast; 89.6% in the assay with BT-549 breast; 108% in the assay on MDA-MB-435 melanoma; 104% in the assay on SW-620 colon. The growth with MCF7 breast was 92.1%; in the assay on HCT-116 colon it was 92.6%; in the assay on HCC-2998 colon, 104%; in the assay on KM12 colon, 91.7%.

Source of the values: PubChem BioAssay (NCI).
